# Assay results published in PubChem BioAssay (Tox21).
# Results filed as inconclusive are left out. Where a call stands in place of a potency, no number is given. Activity calls are given as the source filed them. Unless noted, the call rests on the fitted dose curve; in most records, active means well fitted curve in the direction sought with a large enough effect in the repeat runs; inconclusive means weak or mixed curves; inactive means no such curve, though single readings can be large; an effect the other way counts as inactive or inconclusive.
# Legend:
# [1] = qHTS assay to identify small molecule antagonists of the retinoid acid receptor (RAR) signaling pathway - cell viability counter screen (AID 1159551); further: nearly all actives have a fitted effect of over 35% in size; further: potency means the concentration at half of the fitted maximal effect
# In short: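 In this counter screen, the RARE-luciferase line C3RL4 was exposed for 6 h at 37 C and 5% CO2 to compounds with retinol at 1 uM final. Cellular ATP, read by luminescence, served as the viability measure.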
# [2] = qHTS assay to identify small molecule antagonists of the retinoic acid receptor (RAR) signaling pathway (AID 1159552; further: nearly all actives have a fitted effect of over 50% in size; further: potency means the concentration at half of the fitted maximal effect)
# In short: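 Luminescence from a RARE luciferase reporter in C3RL4 cells served as read-out. Cells received compounds together with 1 uM final retinol and incubated 6 hr at 37 C before detection reagent was added for 30 min at room temperature.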
# [3] = qHTS assay to identify small molecule agonists of the retinoic acid receptor (RAR) signaling pathway (AID 1159553); further: potency means the concentration at half of the fitted maximal effect
# In short: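 In this cell-based screen, 1,000 C3RL4 cells per well were cultured overnight, dosed with test chemicals in DMSO for 6 hr, and assessed for RARE luciferase luminescence.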
# [4] = qHTS assay to identify small molecule antagonists of the estrogen related receptor (ERR) signaling pathway - cell viability counter screen (AID 1224818); further: series mostly up to about 46 µM
# In short: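 Viability of ERR cells, CellTiter-Fluor fluorescence; 17.5 h compound exposure at 37 C, DMSO vehicle; 30 min reagent incubation at 37 C/5% CO2.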
# [5] = qHTS assay to identify small molecule antagonists of the estrogen related receptor (ERR) signaling pathway (AID 1224819; further: series mostly up to about 46 µM; nearly all actives have a fitted effect of over 50% in size)
# In short: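 Seed ERR cells 2,000/well; rest 6 h at 37 C/5% CO2; pin compounds in DMSO; incubate 18 h at 37 C; add One-Glo; wait 30 min at room temperature; measure luminescence.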
# [6] = qHTS assay to identify small molecule agonists of the estrogen related receptor (ERR) signaling pathway (AID 1224820)
# In short: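 After 6 h plating (2,000 cells/well) and 18 h compound treatment at 37 C, ERR cells were lysed with One-Glo and luminescence read after 30 min at room temperature.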
# [7] = tested on: estrogen-related receptor alpha (ERRalpha) with PGC-1alpha coactivator, human; experiment: qHTS assay to identify small molecule antagonists of the estrogen related receptor signaling pathway with the pleiotropic PPARgamma coactivator (PGC) (AID 1224821; calls by dose curve;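 further: series mostly up to about 46 µM; lower luminescence signal means antagonism of PGC/ERR signalling; nearly all actives have a fitted effect of over 50% in size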)
# In short: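 Luminescence from One-Glo luciferase reagent (30 min, room temperature) measured after 18 h compound treatment at 37 °C. Cells carry the PGC/ERR reporter and were seeded 6 h prior to dosing.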
# [8] = qHTS assay to identify small molecule antagonists of the estrogen related receptor signaling pathway with the pleiotropic PPARgamma coactivator (PGC) cell viability counter screen (AID 1224822; further: series mostly up to about 46 µM)
# In short: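 17.5 h compound treatment of PGC/ERR cells at 37 C; readout CellTiter-Fluor fluorescence; run alongside the PGC/ERR antagonist screen to flag cytotoxic compounds.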
# [9] = qHTS assay to identify small molecule agonists of the estrogen related receptor signaling pathway with the pleiotropic PPARgamma coactivator (PGC) (AID 1224823)
# In short: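 Luminescence from One-Glo reagent (30 min, room temperature) was read after 18 h compound treatment at 37 C of PGC/ERR cells plated 6 h beforehand; compounds delivered in DMSO by pin tool.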
# [10] = qHTS assay to identify small molecule antagonists of the estrogen related receptor (ERR) signaling pathway from Tox21 library - cell viability counter screen (AID 1224834); further: nearly all actives have a fitted effect of over 30% in size; further: potency means the concentration at half of the fitted maximal effect
# In short: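 Counter screen run in ERR cells (2,000 cells/well): cells pre-incubated 6 h, then treated with compounds for 17.5 h at 37 C. Fluorescence was read 30 min after CellTiter-Fluor addition.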
smiles,measurement,setting,value
O=[N+]([O-])c1c2ccccc2cc2ccccc12,Potency,[1],inactive
same,Potency,[2],inactive
same,Potency,[3],19.1 µM (active)
same,outcome,[4],inactive
same,Potency,[5],inactive
same,outcome,[6],inactive
same,Potency,[7],inactive
same,Potency,[8],inactive
same,outcome,[9],inactive
CCOCn1c(-c2ccc(Cl)cc2)c(C#N)c(Br)c1C(F)(F)F,Potency,[1],inactive
same,Potency,[2],3.06 µM (active)
same,Potency,[3],inactive
same,Potency,[10],4.86 µM (active)
O=C1NCN(c2ccccc2)C12CCN(CC1COc3ccccc3O1)CC2 (stereo not drawn),Potency,[1],inactive
same,Potency,[2],inactive
same,Potency,[3],inactive
same,outcome,[4],inactive
same,outcome,[6],inactive
same,outcome,[9],inactive
CCOP(=S)(OCC)OC(Cl)C(Cl)(Cl)Cl (stereo not drawn),Potency,[1],inactive
same,Potency,[2],inactive
same,Potency,[3],inactive
same,Potency,[10],inactive
Oc1ccc(C(=C(Cl)Cl)c2ccc(O)cc2)cc1,Potency,[1],inactive
same,Potency,[2],inactive
same,Potency,[3],inactive
CCCCOCN(C(=O)CCl)c1c(CC)cccc1CC,Potency,[1],inactive
COc1cc(C=O)cc2c1[C@H](COC(N)=O)[C@]1(OC(C)=O)ON2C[C@H]2[C@@H]1N2C(C)=O,Potency,[1],inactive
SCc1ccco1,Potency,[1],inactive
OC(Cc1ccccc1Cl)(Cn1cncn1)C1(Cl)CC1 (stereo not drawn),Potency,[1],inactive
same,Potency,[2],inactive
NC(=O)CCl,Potency,[1],inactive
same,Potency,[2],inactive
Nc1ccc([N+](=O)[O-])cc1Cl,Potency,[1],inactive
same,Potency,[2],inactive
Nc1ccccc1C(=O)OC/C=C/c1ccccc1,Potency,[1],inactive
same,Potency,[2],inactive
same,Potency,[3],1.22 µM (active)
O=[N+]([O-])c1ccc(Oc2ccc(C(F)(F)F)cc2[N+](=O)[O-])cc1,Potency,[1],inactive
CCCCCCCCCBr,Potency,[1],inactive
same,Potency,[2],inactive
same,Potency,[3],inactive
same,Potency,[10],inactive
Cn1cc(C2=C(c3cn(C4CCN(Cc5ccccn5)CC4)c4ccccc34)C(=O)NC2=O)c2ccccc21,Potency,[1],inactive
same,Potency,[2],inactive
same,Potency,[3],inactive
same,Potency,[10],11.9 µM (active)
COc1ccc(/C(=C/C(=O)N2CCOCC2)c2ccc(Cl)cc2)cc1OC,Potency,[1],inactive
same,Potency,[2],inactive
same,Potency,[3],inactive
COC(=O)N(C(=O)N1COC2(C(=O)OC)Cc3cc(Cl)ccc3C2=N1)c1ccc(OC(F)(F)F)cc1 (stereo not drawn),Potency,[1],inactive
ClC1=C(Cl)[C@]2(Cl)[C@H]3[C@H]([C@H]4C=C[C@H]3C4)[C@@]1(Cl)C2(Cl)Cl,Potency,[1],inactive
CC(C)(C)c1ccc(CSc2cnn(C(C)(C)C)c(=O)c2Cl)cc1,Potency,[1],inactive
same,Potency,[2],inactive
same,Potency,[3],inactive
O=c1ssc(Cl)c1Cl,Potency,[1],68.6 µM (active)
same,Potency,[2],61.1 µM (active)
CSCCCN=C=S,Potency,[1],inactive
same,Potency,[2],inactive
CC(C)CCCCCOC(=O)c1ccccc1C(=O)OCCCCCC(C)C,Potency,[1],inactive
same,Potency,[2],inactive
same,Potency,[3],inactive
same,Potency,[10],inactive
ClC1=C(Cl)[C@]2(Cl)[C@@H]3[C@@H]4C[C@@H]([C@H]5O[C@@H]45)[C@@H]3[C@@]1(Cl)C2(Cl)Cl,Potency,[1],61.1 µM (active)
same,Potency,[2],27.3 µM (active)
same,outcome,[4],inactive
same,outcome,[6],inactive
same,Potency,[8],inactive
same,outcome,[9],inactive
same,Potency,[10],54.5 µM (active)
NNC(=O)c1ccccc1,Potency,[1],inactive
same,Potency,[2],inactive
same,Potency,[3],1.77 µM (active)
same,Potency,[10],inactive
Cl/C=C\CCl,Potency,[1],inactive
same,Potency,[2],inactive
same,Potency,[10],inactive
c1ccc2cc3c(cc2c1)-c1cccc2cccc-3c12,Potency,[1],inactive
same,Potency,[2],inactive
same,Potency,[3],inactive
same,Potency,[10],inactive
CCCN(CCC)CCc1c[nH]c2ccccc12,Potency,[1],inactive
same,Potency,[2],inactive
same,Potency,[3],inactive
same,Potency,[10],inactive
Nc1ccc(Sc2ccc(N)cc2)cc1,Potency,[1],inactive
same,Potency,[2],inactive
same,outcome,[4],inactive
same,outcome,[6],inactive
same,Potency,[7],inactive
same,Potency,[8],inactive
same,outcome,[9],inactive
CC(=O)C(Cl)(Cl)Cl,Potency,[1],inactive
same,Potency,[2],29.6 µM (active)
same,Potency,[3],inactive
same,Potency,[10],20.9 µM (active)
CCCN(CCC)c1c([N+](=O)[O-])cc(S(N)(=O)=O)cc1[N+](=O)[O-],Potency,[1],58.1 µM (active)
same,Potency,[2],48.6 µM (active)
same,outcome,[6],inactive
same,outcome,[9],inactive
same,Potency,[10],46.2 µM (active)
CN(C)c1ccc(N=Nc2ccccc2)cc1,Potency,[1],inactive
same,Potency,[2],inactive
same,Potency,[3],0.097 µM (active)
same,Potency,[10],43.3 µM (active)
Fc1cccc(Cl)c1CCl,Potency,[1],inactive
same,Potency,[2],inactive
same,Potency,[3],inactive
same,Potency,[10],inactive
FC(F)(F)c1cccc(C2=CCN(CCc3ccc4ccccc4c3)CC2)c1,Potency,[1],inactive
same,Potency,[2],inactive
same,Potency,[3],inactive
same,Potency,[10],inactive
CC(=O)Nc1ccc2c(c1)Cc1ccccc1-2,Potency,[1],inactive
same,Potency,[2],inactive
same,Potency,[3],6.21 µM (active)
same,Potency,[10],inactive
Cc1cc(C(F)(C(F)(F)F)C(F)(F)F)ccc1NC(=O)c1cccc(I)c1C(=O)NC(C)(C)CS(C)(=O)=O,Potency,[1],inactive
same,Potency,[2],inactive
same,Potency,[3],inactive
same,Potency,[10],inactive
ClC(Cl)=C(c1ccc(Cl)cc1)c1ccc(Cl)cc1,Potency,[1],inactive
same,Potency,[2],inactive
same,Potency,[3],inactive
same,Potency,[10],inactive
c1ccc2c(c1)[nH]c1cnccc12,Potency,[1],inactive
same,Potency,[2],inactive
same,Potency,[3],inactive
same,Potency,[10],inactive
CC(=O)c1ccc(-c2ccccc2)cc1,Potency,[1],inactive
same,Potency,[2],inactive
same,Potency,[10],inactive
Clc1ccc(CCC(Cn2ccnc2)Sc2c(Cl)cccc2Cl)cc1 (stereo not drawn),Potency,[1],inactive
same,Potency,[2],inactive
same,Potency,[3],inactive
same,Potency,[10],29.8 µM (active)
COP(=S)(OC)Oc1cc(Cl)c(Br)cc1Cl,Potency,[1],inactive
same,Potency,[2],inactive
same,Potency,[3],inactive
same,Potency,[10],inactive
CCOC(=O)C1(c2ccccc2)CCN(CCC(C#N)(c2ccccc2)c2ccccc2)CC1,Potency,[1],inactive
same,Potency,[2],inactive
same,Potency,[3],inactive
same,Potency,[10],inactive
CCN,Potency,[1],inactive
same,Potency,[2],inactive
same,Potency,[3],inactive
same,Potency,[10],inactive
